Assay outcomes from PubChem BioAssay.
Rows were chosen to be rich in hits. Some 2.2% of all compounds tested hit in one or more screens of this group.
Efflux pump mplx = inhibitors of Candida antifungal efflux pumps expressed in yeast. S. cerevisiae Candida pump triplex, Nile Red efflux. inhibition, % at 10 µM. 330,000 compounds, 0.44% hits. AID 485275;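 active = plate passing quality check with inhibition over a set limit, or well fluorescence over plate mean plus 4 SD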;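 also: Nile Red retained in pooled yeast measured as flow cytometry median fluorescence; 0% = buffer negative control and 100% = Enniatin B positive control; higher means more Nile Red kept so more efflux inhibition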
SUMO Mot1 rescue = blocks SUMOylation pathway, rescuing yeast Mot1-301 growth; S. cerevisiae Mot1-301 growth rescue, ATP luminescence, 38.5C; percent above DMSO median, 100 means doubled; growth rescue, % at 18.8 µM; 320,000 compounds, 1% hits;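 active = every valid replicate shows activation above 250% relative to neutral control wells; inactive = the rest, any valid replicate at or below 250%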;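 also: OY570 slx delta 5 strain wells were the positive control but not used for scaling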
SKN-1 block = C. elegans SKN-1 inhibition. 360,000 compounds, 0.49% hits. AID 624304. C. elegans VP596 Pgst-4::GFP/RFP ratio, acrylamide-induced, 24 h. inhibition, % at 21.8 µM;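 active = interference check ratio from 0.5 to 1.5 plus GFP to RFP signal ratio inhibition reaching or exceeding a fixed threshold, cut at about 30% in these data, passing the limit was not always enough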
sPLA2-III inh = Inhibits HGIII-sPLA2 liposome hydrolysis, primary screen; 370,000 compounds, 0.56% hits; inhibition, % at 12.2 µM; Q9NZ20; AID 743126; QFRET BODIPY PC-A2 liposome hydrolysis, fluorescence;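 active = inhibition above mean plus 3 SD of compounds lying within the high and low control bounds, cut at about 19% in these data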;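 also: 0% = median of test compound wells and 100% = no enzyme DMSO wells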
Target sequence (Q9NZ20 whole entry, looked up): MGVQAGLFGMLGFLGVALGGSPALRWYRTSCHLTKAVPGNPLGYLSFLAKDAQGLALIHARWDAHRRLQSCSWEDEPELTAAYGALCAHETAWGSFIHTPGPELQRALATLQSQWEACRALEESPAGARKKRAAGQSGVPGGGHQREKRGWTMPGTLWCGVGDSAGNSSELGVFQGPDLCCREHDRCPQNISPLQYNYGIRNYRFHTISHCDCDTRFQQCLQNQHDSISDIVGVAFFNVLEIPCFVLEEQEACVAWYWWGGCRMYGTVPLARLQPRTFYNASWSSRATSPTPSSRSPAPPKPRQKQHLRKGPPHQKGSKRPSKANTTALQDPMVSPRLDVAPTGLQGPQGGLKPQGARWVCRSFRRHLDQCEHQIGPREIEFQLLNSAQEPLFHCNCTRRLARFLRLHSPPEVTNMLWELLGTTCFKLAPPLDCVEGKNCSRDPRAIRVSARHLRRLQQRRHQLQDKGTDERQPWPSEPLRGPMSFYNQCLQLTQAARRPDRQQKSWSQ
* = called active by the depositor; / = no result given.

SMILES	Efflux pump mplx	SUMO Mot1 rescue	SKN-1 block	sPLA2-III inh
COc1ccc(C(=O)CCc2nc3ccccc3s2)cc1	0.1	355.1*	13.4	-2.5
O=C(Nc1ccc(Cl)cc1Cl)c1ccc(Br)o1	0.0	-8.5	35.8*	-1.9
c1ccc2c(c1)CCN(C1=Nc3cccc4cccc1c34)C2	/	/	48.8*	-9.5
COc1ccc(-n2cc(-c3ccc(OC)c(OC)c3)[nH]c2=S)cc1	-0.1	545.0*	1.7	12.7
CC(=O)N(/N=C1\Sc2ccccc2C1=O)c1ccc(C)cc1C	-0.2	-13.7	42.6*	0.0
CC(=O)N(/N=C1\Sc2ccccc2C1=O)c1ccccc1C	-0.1	-10.4	39.6*	9.8
COc1cccc(OC)c1C(=O)OCC(=O)NCCNC(=O)COC(=O)c1c(OC)cccc1OC	/	/	1.1	-3.6
O=C(COC(=O)c1c[nH]c(=O)[nH]c1=O)Nc1ccccc1Br	0.1	807.7*	6.9	4.3
CC(C)CC(=NNC(=O)c1ccncc1)c1cc(Cl)ccc1O	/	/	-2.9	21.2*
c1cc2c3c(cccc3c1)C(N1CCCCCC1)=N2	-0.1	-7.7	7.1	0.5
O=C(Nc1ccccc1Oc1ccccc1)c1cccs1	0.8	4.2	41.9*	-2.7
Cc1cc(NC(=O)CSc2nc3ccsc3c(=O)n2CCCC(=O)NCCc2ccccc2)no1	0.0	770.8*	-2.5	0.8
Cc1cccc(C)c1OCc1cc(C(=O)N2CCCCCCC2)no1	0.1	7.9	0.8	-13.7
C[C@H]1[C@@H]2C[C@@]3(O[C@H](c4ccc(C(F)(F)F)cc4)N=C3C[C@@H]1c1ccccc1)N(Cc1ccncc1)C2=O	/	/	/	1.7
CCOc1ccc(-c2nnc(-c3cccs3)o2)cc1	0.1	-0.9	70.0*	0.1
Cc1nn(-c2ccccc2)c(N)c1C(O)(CC(=O)C(F)(F)F)C(F)(F)F (centres undefined)	0.1	333.3*	3.3	10.5
O=C(CSc1nnnn1C1CCCCC1)Nc1cccc(NC(=O)c2ccco2)c1	0.2	365.1	36.8*	-23.9
Fc1ccc(CSc2ccc(-c3ccco3)nn2)cc1	0.0	2.2	21.6	17.4
O=C(CSc1nc(O)cc(=O)[nH]1)Nc1ccc2c(c1)CCC2	0.0	-5.5	45.6*	-4.8
CN(C)S(=O)(=O)n1cnc([C@@H]2[C@@H]3C(=O)OC[C@@H]3C[C@]23N=CN(Cc2ccccc2)C3=O)c1	0.0	3.3	-15.4	1.7
COc1ccc(OC)c(C(=O)COC(=O)COc2ccccc2)c1	-0.1	12.5	2.6	-7.6
Brc1ccc2oc(-c3ccn[nH]3)cc2c1	0.1	12.7	38.5*	-7.0
S=C(Nc1cccc(Br)c1)OC1CCC12CCC(c1ccccc1)CC2 (centres undefined)	/	/	/	-0.3
COc1ccc(CCn2c(-c3ccccc3)nc3c(c(=O)c4ccccc4n3C)c2=O)cc1	0.0	-13.6	/	11.5
C=CCNc1nc2ccccc2c(=O)[nH]1	-0.1	-15.4	-5.2	-2.2
SMILES	Efflux pump mplx	SUMO Mot1 rescue	SKN-1 block	sPLA2-III inh
CCCCc1cc(=O)oc2c3c(cc(OCC(=O)N4CCC[C@H]4C(=O)O)c12)OC(C)(C)CC3	0.2	720.9*	-6.3	-4.7
CCn1c(SCC(=O)Nc2nc(C)c(C)s2)nnc1-c1cccnc1	-0.2	-20.6	9.7	10.8
Cc1cc2c(c(=O)o1)[C@@]1(C(=O)N(C)c3ccccc31)C1=C(CC(C)(C)OC1=O)O2	/	/	/	1.5
O=C1CSC(=S)N1/N=C/c1cc(Br)c(O)c(Br)c1	7.5*	5.1	32.4	/
COc1cc(/C=C/C(=O)OCC(=O)c2ccc[nH]2)ccc1O	/	/	-0.8	-12.3
CC1CN(C(=O)c2cccs2)CCN1C(=O)c1cccs1 (centres undefined)	0.1	-10.4	43.2*	4.5
Cc1cccc(-c2ccc3[nH]c4c(c3c2)CCN2C[C@@H]([C@H](C)OC(=O)Nc3ccccc3C)[C@@H](N(C)C(=O)Nc3ccccc3C)C[C@@H]42)c1	/	/	14.2	-18.3
COC(=O)[C@]12C[C@H](CC(=O)NCCC(C)C)C(=O)N(CCc3ccc(OC)c(OC)c3)C1=C[C@H](COCc1ccccc1)O[C@@H]2C	/	/	/	-10.8
Cn1ccsc1=NC(=O)c1ccc(Cl)cc1	-0.1	79.6	43.2*	1.2
Cc1cccc(NC(=S)N/N=C/c2ccc([N+](=O)[O-])s2)c1	-0.1	237.3	43.5*	17.9
COCCN1Cc2cccc(C(=O)Nc3ccc(-c4nc5ccccc5[nH]4)cc3)c2C1=O	-0.1	689.2*	4.6	6.9
CCc1nnc(NC(=O)COc2ccc3c(c2)OCO3)s1	0.2	259.7*	-0.5	3.6
CCc1c(C)sc(NC(=O)c2ccccc2[N+](=O)[O-])c1C(N)=O	0.2	-8.9	3.9	-1.2
COc1cccc(-c2cc(CNC(=O)[C@H]3O[C@@H](n4cnc(C(N)=O)n4)[C@H](O)[C@@H]3O)no2)c1	/	/	/	-0.7
CC(=O)N1CCCN(C(=O)Cn2cnc3ccccc3c2=O)CC1	/	/	/	1.6
Cc1ccc(CSCC(=O)N2CCOCC2)cc1	-0.1	2.6	44.3*	-1.8
O=C(/C=C/c1cccc([N+](=O)[O-])c1)Nc1ccc(NC(=O)c2cccs2)cc1	-0.8	474.1*	0.4	-0.7
CCCNC(=O)COC(=O)C1CCN(S(=O)(=O)c2ccc3c(c2)OCCO3)CC1	0.2	69.8	45.3*	-3.2
CCN(Cc1ccccc1)C(=O)COC(=O)c1c(C)nsc1NC	0.0	-4.7	-11.5	-4.0
Cc1ccc(C)c(Nc2c([N+](=O)[O-])ccc3nonc23)c1	0.2	11.0	-2.8	5.3
COC(=O)N1Cc2ccnnc2CC1c1ccccc1-c1ccccc1 (centres undefined)	/	/	/	-2.6
O=C(CSc1nc2ccccc2s1)Nn1cnnc1	0.1	3.5	-6.2	0.6
CSc1nnc(Cc2cc(=O)[nH]c(=O)[nH]2)n1-c1cccc(C)c1	-0.1	352.5*	15.1	-13.0
FC(F)(F)c1nc2ccccc2nc1N/N=C\c1ccccc1	0.1	570.5	37.3*	-1.4
COC(=O)[C@]12C[C@H](CC(=O)NCCc3ccccc3OC)C(=O)N(Cc3ccc(Cl)cc3Cl)C1=C[C@H](C(C)(C)C)O[C@@H]2C	/	/	/	-2.4
SMILES	Efflux pump mplx	SUMO Mot1 rescue	SKN-1 block	sPLA2-III inh
Cn1nc(C(C)(C)C)cc1C(=O)NNC(=O)c1ccc(C(F)(F)F)cc1	-0.1	304.4*	-9.1	-18.5
C=CCN1C[C@@H](COCc2ccccc2)Oc2cccc(F)c2S1(=O)=O	/	/	/	1.6
Cn1ccsc1=NC(=O)c1ccc(OC(F)(F)F)cc1	0.3	379.3	51.3*	-2.1
O=C(CSCc1ccc(Cl)cc1)N1CCOCC1	0.1	3.9	-0.7	14.9
CC(=O)Nc1cc(NC(C)=O)cc(C(=O)OCC(=O)N2CC(C)OC(C)C2)c1 (centres undefined)	-0.1	2.9	36.1*	8.0
CCOC(=O)c1csc(CCNC(=O)c2ccccc2)n1	/	/	-2.9	10.0
Nc1nc2c(ncn2[C@@H]2O[C@H](C(=O)NCCCN3CCCC3=O)[C@@H](O)[C@H]2O)c(=O)[nH]1	/	/	/	7.5
O=C(C1CC(c2ccc(F)cc2)=NO1)N1CCN(Cc2ccccc2)CC1 (centres undefined)	-0.2	317.6*	-3.1	-8.6
